system: wheat germ agglutinin (Triticum aestivum), Alexa647-labelled; assay: wheat germ agglutinin binders on compound microarrays, profiling panel, artefact control for SMM control-protein annotation, biochemical, small-molecule microarray, 635/667 nm fluorescence (AID 1140); conditions: WGA-A647 binding, 635 nm fluorescence, higher = more signal;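 further: score merges 667 nm feature emission with signal to noise over triplicate slides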

Row | SMILES | composite z-score
1 | COCCOC(=O)N1C(=O)[C@@]2(c3cc(C#CCC(C(=O)OC)C(=O)OC)ccc31)[C@H](C(N)=O)[C@H]1C(=O)O[C@H](c3ccccc3)[C@H](c3ccccc3)N1[C@@H]2c1ccc(O)cc1 | 1.06
2 | COc1cc(OC)c(C(O)C2C=CC3C(=O)N(c4ccccc4)C(=O)C3N2Nc2ccc(C(C)C)cc2)cc1Br (stereo unspecified) | 1.2
3 | C#CCN1[C@@H](Cc2ccccc2)C(=O)O[C@H](Cc2ccccc2)[C@@H]1/C=C/C1CC1 | 0.884
4 | CN(C)CCCNC(=O)[C@@H]1c2ccccc2C(=O)N(Cc2ccccc2C(F)(F)F)[C@H]1c1ccc(CO)cc1 | 0.1
5 | COc1ccc([Si](C)(C)[C@H]2[C@H](CCO)O[C@@]3(C(=O)N(Cc4ccc(NC(=O)[C@H](C)O)cc4)c4ccccc43)[C@@H]2C)cc1 | 0.355
6 | CCOC(=O)C[C@H]1[C@H](OC(=O)c2ccccc2-c2ccccc2)[C@@H](NC(=O)c2ccc3ccccc3c2)c2cc(OCCCO)ccc2N1C(=O)Cc1ccc(OC)cc1 | -0.178
7 | COCCCN1C(=O)[C@@]2(c3ccc([N+](=O)[O-])cc3)CC(=O)N(CC34CC5CC(CC(C5)C3)C4)[C@@H]2c2ccc(CO)cc21 | 0.115
8 | C=C1C(=O)C=C2CN(C(=O)c3ccccc3)[C@@](Cc3ccc(OC)cc3)(C(=O)OC)[C@@H]12 | 1.13
9 | C=CCNC(=O)[C@H]1[C@@H]2C(=O)O[C@@H](c3ccccc3)[C@@H](c3ccccc3)N2[C@@H](c2ccc(OCCO)cc2)[C@]12C(=O)Nc1ccccc12 | 1.22
10 | COCCOC(=O)N1C(=O)[C@@]2(c3ccccc31)[C@H](c1ccc(O)cc1)N1[C@H](c3ccccc3)[C@H](c3ccccc3)OC(=O)[C@H]1[C@@H]2C(=O)N1CCCCCCC1 | 1.43
11 | C[N+](C)(C)CCCCNC(=O)[C@H]1C[C@H]2C(=O)N[C@@H](Cc3ccccc3)C(=O)N2[C@H]1c1cccc(OCCO)c1 | -0.4
12 | CC(C)[Si](C#CCCc1ccccc1)(O[C@H](c1ccccc1)c1cn(Cc2ccccc2)nn1)C(C)C | 0.782
13 | COc1ccc([Si](C)(C)[C@@H]2[C@@H](CC(=O)N3Cc4ccccc4C[C@H]3CO)O[C@]3(C(=O)N(Cc4cccc(N5CCOC5=O)c4)c4ccccc43)[C@H]2C)cc1 | -0.244
14 | CN1C(=O)[C@@H]2[C@@H](CC(COc3ccccc3)=C3[C@@H](CCc4ccccc4)OB(O)C[C@@H]32)C1=O | 0.469
15 | COc1cc(C(O)C2C=CC3C(=O)N(c4ccccc4)C(=O)C3N2Nc2ccccc2F)cc(OC)c1OC (stereo unspecified) | 0.792
16 | CCCCN1CC=CC23O[C@@H]4/C=C\CCCOC(=O)C4[C@H]2C(=O)N(C(CO)C(C)C)[C@@H]3C1=O (stereo partly specified) | -0.0096
17 | O=C1N(CCS(=O)(=O)c2ccccc2)c2ccccc2C[C@]12N=C(c1ccc(OCCCO)cc1)O[C@@H]2c1ccccc1 | 0.392
18 | O=C1NC(=O)C2C1C=CC(C(O)c1ccc([N+](=O)[O-])cc1)N2Nc1ccccn1 (stereo unspecified) | -0.0047

Row | SMILES | composite z-score
19 | O=C1[C@H]2C=C(I)[C@H](C[C@@H]2OCCCCCCO)[C@@]12CO2 | -0.291
20 | CN(C)C(=O)[C@]1(Cc2ccccc2)N=C(c2ccc(OCCCO)cc2)O[C@@H]1c1ccccc1CN=[N+]=[N-] | 0.569
21 | Cc1ccc(C(C)CC(O)C2C=CC3C(=O)N(C)C(=O)C3N2Nc2ccccc2)o1 (stereo unspecified) | 1.15
22 | CCCCCCc1nc(-c2ccc(-c3ccc(Cl)c(Cl)c3)o2)cc2c1[Si](C(C)C)(C(C)C)OC2 | 0.105
23 | CC1CC/C=C\[C@H]2OC34C=CCN(c5ccc(Cl)cc5)C(=O)[C@H]3N(CCCCCCO)C(=O)[C@]4(C)C2C(=O)O1 (stereo partly specified) | -0.988
24 | C=C(CCCC)/C(=C/C[C@H](OC(=O)c1ccncc1)c1cccc(OCCO)c1)c1cnc2ccccc2c1 | 0.851
25 | C[C@@H]1ON(c2ccccc2)[C@H](c2ccccc2)[C@H]1C(=O)O | 0.607
26 | CCOC(=O)C1=CC[C@@H](c2ccc(OC)cc2)N(S(=O)(=O)c2ccc(C)cc2)[C@H]1CC | 0.902
27 | COC(=O)[C@@]1(Cc2ccc(OC)cc2)[C@H]2c3cc(C(=O)N(C)C)[nH]c3C[C@H]2CN1C(=O)c1ccccc1 | 0.895
28 | CCCCC(O)C1C=CC2C(=O)N(c3ccccc3)C(=O)C2N1Nc1ccccc1 (stereo unspecified) | 1.17
29 | CC(C)OC(=O)CC(=O)CC(O)c1cccc([N+](=O)[O-])c1 (stereo unspecified) | 0.265
30 | O=C1NC(=O)C2C1C=CC(C(O)c1ccc(B(O)O)cc1)N2Nc1ccc(Cl)cc1Cl (stereo unspecified) | 0.641
31 | O=C1c2ccccc2[C@@]2(Cc3ccccc3N(Cc3ccccc3)C2=O)[C@H](c2ccc(CO)cc2)N1Cc1ccccc1Cl | -0.45
32 | CO[C@H]1O[C@H](CO)[C@@H](OC(=O)Nc2ccccc2)[C@H](OC(=O)Nc2ccccc2)[C@H]1OC(=O)Nc1ccccc1 | 0.791
33 | COCCCNC(=O)[C@@]1(CCS(=O)(=O)c2ccccc2)COC(c2ccc(OCCCO)cc2)=N1 | 1.59
34 | COc1ccc(C(O)C2C=CC3C(=O)NC(=O)C3N2Nc2ccc(Cl)cc2Cl)c2ccccc12 (stereo unspecified) | 1.19
35 | O=C1C[C@@](C(=O)O)(c2ccc([N+](=O)[O-])cc2)[C@@H](c2ccc(CO)cc2)N1C1CCCCC1 | 0.92
36 | CC(C)(C)N1CC=CC23O[C@@H]4/C=C\CCCOC(=O)C4[C@H]2C(=O)N(CCCCCO)[C@@H]3C1=O (stereo partly specified) | -0.408

Source: PubChem BioAssay
